In ChEMBL document CHEMBL3988442, “University of Dundee, Small-Polar-MMV Screening Library” (2021):
Hit rate of the full screen: of about 38,000 compounds, about 1,200 (3.2%) showed an effect of 50% or more. The median lay at about -58%. The sample holds strong results, similar compounds and a random draw of the others, so the mix is not that of the screen.

The molecules below were run on Plasmodium falciparum (assay: Calibr Malaria Delayed Death Assay SOP). Settings: concentration 4.99e-06 (unit not given; other assays of the set use mol/L).
Assay type: functional, organism-based
Set-up: scale not given: in the data most compounds retested in dose-response had high values

SMILES | Percent Effect [%]
Cc1cc(N2CCCC(N(C)C)C2)n2nccc2n1 (stereo unspecified) | -65.48
C1CCC(c2nc3c(c(N4CC(N5CCOCC5)C4)n2)CCNCC3)C1 | -121.5
Clc1cccc2c3c([nH]c12)CCN(Cc1cc2n(n1)CCNC2)C3 | 78.46
COc1ccc(CCNC(=O)NC2CCCC2)cc1OC | -80.35
O=S(=O)(Cc1ccc(F)cc1)NCCc1nnc2n1CCC2 | -62.4
CCN1Cc2ccccc2CC2(CCN(CC(=O)O)CC2)C1=O.O=C(O)C(F)(F)F | -102.3
Cc1ccc(S(=O)(=O)NCCCN2CCC(O)CC2)cc1Cl | 19.72
Cc1cc(C)cc(CN2C[C@H]3COC[C@H](N4CCN(C)CC4)[C@H]3C2)c1.O=C(O)C(F)(F)F.O=C(O)C(F)(F)F.O=C(O)C(F)(F)F | 93.63
Cc1ncccc1C(=O)Nc1cccc(OCC(F)F)n1 | -105.7
c1cnn(CC2CCN(c3nc(C4CC4)nc4c3CCNCC4)CC2)c1 | 90.7
CC(=O)N1CCN(C[C@H]2CC[C@@H](Cc3ccc4ncccc4c3)O2)CC1 | -19.65
CN1CCC(N(C)C[C@H]2CC[C@@H](Cc3cccc(O)c3)O2)CC1 | 56.23
CC(C)(C)C(=O)NCc1nccn1CCc1ccccc1 | 10.03
CC(C)[C@H]1CN(C2Cc3ccccc3C2)C[C@@H]1NS(C)(=O)=O | 31.34
CO[C@H]1CCN(Cc2cccs2)[C@@H]2CN(Cc3ccncc3)C[C@H]12.O=C(O)C(F)(F)F.O=C(O)C(F)(F)F.O=C(O)C(F)(F)F | 59.98
CS(=O)(=O)c1ccc(CNC(=O)NCc2cc[nH]n2)cc1 | -45.13
CCC(=O)N1CCC(c2cncc(Oc3cccnc3)n2)CC1 | -187.7
CCc1[nH]c2c(CNc3cncc(C(=O)N(C)C)n3)cc(C)cc2c1C | -71.53
COCCN(Cc1cc(O)nc2ccccc12)C(=O)NC(C)C | -37.53
CC1c2ncc(CN3CCN(C)CC3)n2CCN1Cc1cnn(C)c1.O=C(O)C(F)(F)F.O=C(O)C(F)(F)F.O=C(O)C(F)(F)F (stereo unspecified) | -76
NC(=O)C1CCCN1Cc1nccn1CC(F)(F)F (stereo unspecified) | -38.81
CC(NCc1ccc(C(C)(C)C)cc1)c1ccc(S(C)(=O)=O)cc1 (stereo unspecified) | -13.51
CS(=O)(=O)C1(CNCc2cccc(-n3cccn3)c2)CCOCC1 | -93.15
O=C(O)CCCC(=O)N1CCC(c2noc3cc(F)ccc23)CC1 | -131.6
O=C(c1ccc(F)c(Cl)c1)N1C[C@@H]2CC[C@H](C1)N(Cc1ccccc1)C2 | 73.05
N#Cc1cccc(S(=O)(=O)N2CC(CC(=O)O)c3ccccc32)c1 (stereo unspecified) | -122.6

SMILES | Percent Effect [%]
Cc1cccc(C2(NC(=O)CCN3C(=O)CCC3=O)CCCC2)c1 | -32.71
Cc1[nH]nc(CCC(=O)N2CCc3c(nc[nH]c3=O)C2)c1C | -169.9
COCCCN(C)c1nc(-c2ccncc2)nc2c1CCN(C(C)=O)C2 | -86.15
COC1CCN(CCNC(=O)NC(C)c2ccc(F)c(F)c2)CC1 (stereo unspecified) | 45.3
CC(C)c1nc(CN2CCOC(CNc3cccnn3)C2)cs1 (stereo unspecified) | -68.41
Cn1c(C2CC2)nc2c1CCN(CCOc1ccccc1C#N)C2 | -3.674
O=C(Cc1c[nH]c2ncccc12)NCC(O)c1ccsc1 (stereo unspecified) | -112.4
Cc1ccc(CNCC2CCCN2c2cccnn2)s1 (stereo unspecified) | 44
Cc1cccc(S(=O)(=O)NCC(C)N2CCN(C)CC2)c1Cl (stereo unspecified) | 80.79
COCC(=O)N1C[C@@H](OCc2cccnc2)[C@H]2OCCC[C@@H]21.O=C(O)C(F)(F)F | 7.671
O=C(c1cccnc1-c1ccoc1)N1C[C@H]2CC[C@@H]1C2 | 6.669
Cc1cn2c(n1)C(CNCC1=Cc3cc(Cl)ccc3OC1)CCC2 (stereo unspecified) | 87.8
O=C(NCCN1CCC(c2cccs2)CC1)c1ccccc1C(F)(F)F | 31.51
O=C1CCCN1c1cccc(CNCc2cc(F)ccc2F)c1 | -68.04
Cc1ncsc1C(=O)NCCNc1ncccn1 | -77.02
CSCCCN1C[C@H](NC(=O)c2cc(C3CC3)on2)[C@@H](C2CC2)C1 | 21.88
CC(C)[C@H](N)C(=O)N1CCSc2ccccc2C1.Cl | 73.25
Cc1nc(CO[C@H]2CN(Cc3cccs3)[C@@H]3COC[C@H]23)cs1.O=C(O)C(F)(F)F.O=C(O)C(F)(F)F | -73.25
N#CCCN(C(=O)CN1CCCC1c1ccccc1Cl)c1ccccc1 (stereo unspecified) | 38.72
c1cc2occc2c(N2CCCC(c3nncn3C3CC3)C2)n1 (stereo unspecified) | -31.64
O=C(O)C(F)(F)F.O=C(O)C(F)(F)F.O=C(c1ccnnc1)N1CCN(Cc2cccnc2)c2ncccc2C1 | -70.53
Cc1cccc(CNC2CCCc3c2cnn3Cc2ccccc2)c1.Cl (stereo unspecified) | 64.5
CCOCC1CN(Cc2ccc(OC)cc2)Cc2nn(CC3CC3)cc21.O=C(O)C(F)(F)F (stereo unspecified) | -47.96
CCOc1cccc(C(C)NCc2c(C)nn(C)c2N(C)C)c1 (stereo unspecified) | -4.179
CCS(=O)(=O)NCCNCc1ccc(Cl)c2cccnc12 | 60.34
